Legend:
Experiment in all cases: log2 ratio of Biotin-Ahx-Ub-VS probe labelling (compound/DMSO); higher = less target engagement, active = hit call of the paper (q ≤ 0.05, log2 ratio ≤ -1)
Conditions in all cases: treatment time: 3 h
[1] = compound: CCC1N(CCc2sccc12)C(=O)CCl
How it was run: (§1)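 HEK293T lysate (495 µg per sample, in Tris/CHAPS/IGEPAL buffer with protease inhibitors) was exposed in triplicate to compound at 50 or 200 µM, or to DMSO, for 3 h, then to Biotin-Ahx-Ub-VS (0.5 µM final) for 1 h. The labelled DUBs were enriched on NeutrAvidin, digested with LysC and trypsin, and analysed by diaPASEF LC-MS/MS. Average base-two log ratios of compound over DMSO came from median-normalised label-free quantities by unpaired t-test. Only proteins with at least 2 unique peptides were used.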

[2] = compound: CN1c2ccccc2C(CS1(=O)=O)NC(=O)CCl
How it was run: as §1

[3] = compound: Cl.ClCC(=O)N1CCc2ncncc2C1
How it was run: as §1

[4] = compound: Cl.Cn1ncc2C(CCCc12)NC(=O)CCl
How it was run: as §1

[5] = compound: ClCC(=O)NC1CCOc2ccccc12
How it was run: as §1

[6] = compound: ClCC(=O)NC1CCCc2ccccc12
How it was run: (§2)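 Values are average ratios of compound to vehicle from an unpaired t-test, limited to proteins with at least two unique peptides. HEK293T lysate (495 µg per sample, in Tris/CHAPS/IGEPAL buffer with protease inhibitors) was exposed in triplicate to a concentration series of compound or to vehicle for 3 h, then to Biotin-Ahx-Ub-VS at 0.5 µM final for 1 h. Labelled deubiquitinases were enriched on NeutrAvidin, digested with LysC and trypsin, and analysed by diaPASEF LC-MS/MS. Ratios are given on a log2 scale from Spectronaut label-free protein quantities normalised to the global median.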

[7] = compound: ClCC(=O)N[C@@H]1CCCc2ccccc12
How it was run: as §2

[8] = compound: ClCC(=O)N[C@H]1CCCc2ccccc12
How it was run: as §2

[9] = compound: CCC1N(CCc2cc(OC)c(Cl)cc12)C(=O)CCl
How it was run: as §1

[10] = compound: CCCC1N(CCc2cc(OC)c(OC)cc12)C(=O)CCl
How it was run: as §1

[11] = compound: CN(Cc1cccc(Br)c1)C(=O)CCl
How it was run: as §1

[12] = compound: CN(Cc1cccc(OCc2ccccc2C)c1)C(=O)CCl
How it was run: as §1

[13] = compound: CN(Cc1ccccc1)C(=O)CCl
How it was run: as §1

[14] = compound: COc1ccc(CN(C)C(=O)CCl)cc1
How it was run: as §1

[15] = compound: COc1cccc(CN(CCCc2ccccc2)C(=O)CCl)c1
How it was run: as §1

[16] = compound: ClCC(=O)N1CCc2cc(Cl)c(Cl)cc2C1
How it was run: as §1

[17] = compound: ClCC(=O)N1CCc2nc(ncc2C1)-c1ccccc1
How it was run: as §1

[18] = compound: ClCC(=O)N1CCc2nocc2C1
How it was run: as §1

[19] = compound: ClCC(=O)N1CCc2scc(Br)c2C1
How it was run: as §1

[20] = compound: ClCC(=O)NC(C1CCCC1)c1cccs1
How it was run: as §1

Measured: log2 ratio of Biotin-Ahx-Ub-VS probe labelling

USP42 (UniProt Q9H9J4)
Sequence of UniProt Q9H9J4 (Q9H9J4 whole entry): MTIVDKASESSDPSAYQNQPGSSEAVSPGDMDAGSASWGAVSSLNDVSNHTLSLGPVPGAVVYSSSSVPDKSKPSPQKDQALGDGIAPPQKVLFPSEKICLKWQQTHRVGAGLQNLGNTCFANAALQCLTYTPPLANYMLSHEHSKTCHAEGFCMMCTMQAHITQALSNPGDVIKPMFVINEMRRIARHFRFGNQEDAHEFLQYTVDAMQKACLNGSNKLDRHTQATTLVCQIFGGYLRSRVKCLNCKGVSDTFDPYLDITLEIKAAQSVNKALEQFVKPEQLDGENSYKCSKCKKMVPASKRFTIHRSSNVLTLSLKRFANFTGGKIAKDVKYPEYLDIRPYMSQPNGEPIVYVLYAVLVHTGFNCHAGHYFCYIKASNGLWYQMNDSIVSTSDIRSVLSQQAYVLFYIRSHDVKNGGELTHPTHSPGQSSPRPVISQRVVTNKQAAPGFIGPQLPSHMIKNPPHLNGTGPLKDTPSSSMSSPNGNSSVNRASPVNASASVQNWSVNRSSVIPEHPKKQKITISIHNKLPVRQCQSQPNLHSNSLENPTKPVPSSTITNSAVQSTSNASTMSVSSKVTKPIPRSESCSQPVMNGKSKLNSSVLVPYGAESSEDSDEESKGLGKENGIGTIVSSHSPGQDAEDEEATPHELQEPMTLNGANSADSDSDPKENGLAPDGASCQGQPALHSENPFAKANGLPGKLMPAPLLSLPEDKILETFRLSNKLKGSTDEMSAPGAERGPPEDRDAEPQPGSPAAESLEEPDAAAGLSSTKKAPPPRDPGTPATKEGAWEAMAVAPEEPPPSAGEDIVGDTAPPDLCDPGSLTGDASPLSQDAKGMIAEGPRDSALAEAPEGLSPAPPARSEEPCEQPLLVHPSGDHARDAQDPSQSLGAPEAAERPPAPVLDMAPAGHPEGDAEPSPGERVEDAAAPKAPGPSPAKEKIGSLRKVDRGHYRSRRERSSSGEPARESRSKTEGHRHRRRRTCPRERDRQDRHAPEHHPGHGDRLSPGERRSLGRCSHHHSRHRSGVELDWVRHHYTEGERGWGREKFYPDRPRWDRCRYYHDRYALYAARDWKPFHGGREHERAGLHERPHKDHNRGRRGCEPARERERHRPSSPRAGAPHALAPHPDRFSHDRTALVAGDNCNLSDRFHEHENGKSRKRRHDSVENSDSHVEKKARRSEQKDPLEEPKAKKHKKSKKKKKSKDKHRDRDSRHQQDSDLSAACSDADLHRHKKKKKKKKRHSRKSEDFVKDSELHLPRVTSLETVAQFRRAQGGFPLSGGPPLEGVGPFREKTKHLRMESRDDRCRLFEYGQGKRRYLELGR
inactive: [1]; compound concentration: 50uM 0.0875 | [1]; compound concentration: 200uM 0.424 | [2]; compound concentration: 50uM 0.125 | [2]; compound concentration: 200uM 0.131 | [3]; compound concentration: 50uM 0.0642 | [3]; compound concentration: 200uM 0.249 | [4]; compound concentration: 50uM -0.167 | [4]; compound concentration: 200uM 0.115 | [5]; compound concentration: 50uM -0.093 | [5]; compound concentration: 200uM 0.371 | [6]; compound concentration: 0.78uM -0.0166 | [6]; compound concentration: 1.56uM -0.0953 | [6]; compound concentration: 3.13uM -0.0821 | [6]; compound concentration: 6.25uM -0.0491 | [6]; compound concentration: 12.5uM -0.106 | [6]; compound concentration: 25uM -0.0142 | [6]; compound concentration: 50uM -0.0733 | [6]; compound concentration: 100uM 0.00602 | [6]; compound concentration: 200uM -0.207 | [7]; compound concentration: 0.78uM 0.0511 | [7]; compound concentration: 1.56uM 0.0688 | [7]; compound concentration: 3.13uM 0.0123 | [7]; compound concentration: 6.25uM 0.154 | [7]; compound concentration: 12.5uM -0.0261 | [7]; compound concentration: 25uM 0.0226 | [7]; compound concentration: 50uM -0.157 | [7]; compound concentration: 100uM 0.109 | [7]; compound concentration: 200uM 0.00814 | [8]; compound concentration: 0.78uM -0.186 | [8]; compound concentration: 1.56uM -0.0565 | [8]; compound concentration: 3.13uM -0.196 | [8]; compound concentration: 6.25uM -0.273 | [8]; compound concentration: 12.5uM -0.0469 | [8]; compound concentration: 25uM 0.0215 | [8]; compound concentration: 50uM -0.0548 | [8]; compound concentration: 100uM 0.132 | [8]; compound concentration: 200uM -0.0982 | [9]; compound concentration: 50uM -0.199 | [9]; compound concentration: 200uM 0.281 | [10]; compound concentration: 50uM -0.0757 | [10]; compound concentration: 200uM 0.0626 | [11]; compound concentration: 50uM 0.0496 | [11]; compound concentration: 200uM 0.397 | [12]; compound concentration: 50uM 0.101 | [12]; compound concentration: 200uM 0.171 | [13]; compound concentration: 50uM -0.0195 | [13]; compound concentration: 200uM 0.165 | [14]; compound concentration: 50uM -0.0749 | [14]; compound concentration: 200uM 0.205 | [15]; compound concentration: 50uM 0.0537 | [15]; compound concentration: 200uM 0.284 | [16]; compound concentration: 50uM 0.0405 | [16]; compound concentration: 200uM 0.669 | [17]; compound concentration: 50uM -0.0528 | [17]; compound concentration: 200uM 0.104 | [18]; compound concentration: 50uM 0.0476 | [18]; compound concentration: 200uM 0.187 | [19]; compound concentration: 50uM 0.182 | [19]; compound concentration: 200uM 0.44 | [20]; compound concentration: 50uM -0.428 | [20]; compound concentration: 200uM 0.159

OTUD4 (UniProt Q01804)
Sequence of UniProt Q01804 (Q01804 whole entry): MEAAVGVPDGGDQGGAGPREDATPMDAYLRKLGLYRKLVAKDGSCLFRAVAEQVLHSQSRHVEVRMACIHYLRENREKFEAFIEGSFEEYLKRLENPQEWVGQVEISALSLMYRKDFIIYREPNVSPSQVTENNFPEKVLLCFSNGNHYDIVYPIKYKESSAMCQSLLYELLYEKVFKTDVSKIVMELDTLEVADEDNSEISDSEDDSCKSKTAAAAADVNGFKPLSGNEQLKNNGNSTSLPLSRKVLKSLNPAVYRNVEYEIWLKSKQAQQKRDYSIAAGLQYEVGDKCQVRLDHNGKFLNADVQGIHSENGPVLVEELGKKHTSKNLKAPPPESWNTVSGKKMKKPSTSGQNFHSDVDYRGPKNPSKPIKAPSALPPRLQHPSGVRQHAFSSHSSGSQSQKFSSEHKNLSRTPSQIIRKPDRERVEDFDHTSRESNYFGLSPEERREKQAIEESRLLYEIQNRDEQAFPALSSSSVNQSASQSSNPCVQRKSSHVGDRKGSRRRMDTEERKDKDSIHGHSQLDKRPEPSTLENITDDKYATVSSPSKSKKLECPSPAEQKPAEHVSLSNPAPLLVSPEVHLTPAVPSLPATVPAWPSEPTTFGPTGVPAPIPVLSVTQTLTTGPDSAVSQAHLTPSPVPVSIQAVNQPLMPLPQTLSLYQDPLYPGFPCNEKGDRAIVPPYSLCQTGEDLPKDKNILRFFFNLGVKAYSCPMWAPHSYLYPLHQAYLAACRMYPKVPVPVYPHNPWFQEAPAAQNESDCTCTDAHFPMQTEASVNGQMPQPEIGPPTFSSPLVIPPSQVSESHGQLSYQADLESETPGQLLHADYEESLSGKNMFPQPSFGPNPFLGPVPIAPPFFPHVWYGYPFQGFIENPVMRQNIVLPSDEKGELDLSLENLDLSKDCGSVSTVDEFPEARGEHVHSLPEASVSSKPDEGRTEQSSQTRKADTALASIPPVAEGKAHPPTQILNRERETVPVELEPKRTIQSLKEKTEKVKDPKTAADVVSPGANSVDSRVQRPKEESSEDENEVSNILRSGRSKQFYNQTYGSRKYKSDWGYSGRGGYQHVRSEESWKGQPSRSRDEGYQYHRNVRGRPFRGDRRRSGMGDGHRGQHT
active: [2]; compound concentration: 200uM -1.51 | [4]; compound concentration: 200uM -1.46 | [5]; compound concentration: 200uM -1.33 | [6]; compound concentration: 50uM -1.21 | [6]; compound concentration: 100uM -1.92 | [6]; compound concentration: 200uM -2.86 | [7]; compound concentration: 100uM -1.39 | [7]; compound concentration: 200uM -2.13 | [8]; compound concentration: 50uM -1.41 | [8]; compound concentration: 100uM -2.07 | [8]; compound concentration: 200uM -2.61 | [9]; compound concentration: 200uM -1.4
inactive: [1]; compound concentration: 50uM -0.293 | [1]; compound concentration: 200uM -0.576 | [2]; compound concentration: 50uM -0.595 | [3]; compound concentration: 50uM -0.152 | [3]; compound concentration: 200uM -0.671 | [4]; compound concentration: 50uM -0.813 | [5]; compound concentration: 50uM -0.624 | [6]; compound concentration: 0.78uM -0.158 | [6]; compound concentration: 1.56uM -0.085 | [6]; compound concentration: 3.13uM -0.223 | [6]; compound concentration: 6.25uM -0.319 | [6]; compound concentration: 12.5uM -0.411 | [6]; compound concentration: 25uM -0.655 | [7]; compound concentration: 0.78uM -0.206 | [7]; compound concentration: 1.56uM -0.14 | [7]; compound concentration: 3.13uM -0.152 | [7]; compound concentration: 6.25uM -0.172 | [7]; compound concentration: 12.5uM -0.352 | [7]; compound concentration: 25uM -0.535 | [7]; compound concentration: 50uM -0.958 | [8]; compound concentration: 0.78uM -0.176 | [8]; compound concentration: 1.56uM -0.178 | [8]; compound concentration: 3.13uM -0.176 | [8]; compound concentration: 6.25uM -0.252 | [8]; compound concentration: 12.5uM -0.529 | [8]; compound concentration: 25uM -0.893 | [9]; compound concentration: 50uM -0.491 | [10]; compound concentration: 50uM -0.395 | [10]; compound concentration: 200uM -0.505 | [11]; compound concentration: 50uM -0.0958 | [11]; compound concentration: 200uM -0.146 | [12]; compound concentration: 50uM -0.447 | [12]; compound concentration: 200uM -0.51 | [13]; compound concentration: 50uM -0.294 | [13]; compound concentration: 200uM -0.346 | [14]; compound concentration: 50uM -0.216 | [14]; compound concentration: 200uM -0.205 | [15]; compound concentration: 50uM -0.174 | [15]; compound concentration: 200uM -0.415 | [16]; compound concentration: 50uM 0.000974 | [16]; compound concentration: 200uM -0.823 | [17]; compound concentration: 50uM 0.0593 | [17]; compound concentration: 200uM -0.446 | [18]; compound concentration: 50uM -0.424 | [18]; compound concentration: 200uM -0.874 | [19]; compound concentration: 50uM -0.0278 | [19]; compound concentration: 200uM -0.809 | [20]; compound concentration: 50uM -0.284 | [20]; compound concentration: 200uM -0.721

Source: the supplement of paper PMC11732987, “Enantioselective OTUD7B fragment discovery through chemoproteomics screening and high-throughput optimisation” (Communications Chemistry, 2025)
